Results published in PubChem BioAssay (NCATS).
Records with an inconclusive call do not appear. Values without a mark were called inactive. The source made the active and inactive calls. The call rests on the fitted dose curve; in most records, active means well fitted inhibition curve with a large enough effect; inconclusive means small, poorly fitted or top-dose-only effect; inactive means flat fitted curve, though single readings scatter.

system: CP269; assay: qHTS profiling for inhibitors of Plasmodium falciparum proliferation (AID 504749); further: nearly all actives have a fitted effect of over 60% in size;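 on activity, negative = inhibition: 0% = DMSO vehicle and full inhibition = artemisinin control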; settings: P. falciparum in erythrocytes, SYBR Green DNA, 72 h; series mostly up to 28.7 µM; activity, negative = inhibition: at the top concentration
How it was run: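 Fluorescence of SYBR Green-bound parasite DNA, read at 485/535 nm, served as the growth measure. Infected erythrocytes were cultured with compound 72 h; artemisinin (0.29 uM) and DMSO wells defined the normalization range.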
Potency means the concentration at half of the fitted maximal effect.

| Structure (SMILES) | activity, negative = inhibition | Potency |
| --- | --- | --- |
| C#C[C@]1(O)CC[C@H]2[C@@H]3CCc4cc(OC)ccc4[C@H]3CC[C@@]21C | -1.24% | – |
| CCCCNC(=O)NS(=O)(=O)c1ccc(N)cc1 | -3.05% | – |
| Nc1ccc(C(=O)NCC(=O)O)cc1 | 9.33% [at 12.8 µM] | – |
| OC1C(O)C(O)C(O)C(O)C1O (stereo not given) | -1.77% | – |
| O=S(=O)(O)c1ccc(O)cc1 | 3.64% | – |
| COc1cc(C(=O)NCc2ccc(OCCN(C)C)cc2)cc(OC)c1OC | -10.6% [at 12.8 µM] | – |
| COc1cc(C)nc(-n2nc(C)cc2OC)n1 | -4.79% [at 12.8 µM] | – |
| CC(=O)Oc1ccc(C)cc1 | -7.5% | – |
| CC(=O)NC(=O)c1ccccc1O | -0.81% | – |
| FC(F)(F)C(F)(F)C(F)(F)C(F)(F)C(F)(F)C(F)(F)C(F)(F)C(F)(F)Br | -2.51% | – |
| c1ccc(-c2nc[nH]c2-c2ccccc2)cc1 | -4.51% | – |
| CCNC(=O)NCc1cccc(Cl)c1 | -0.524% | – |
| O=C(O)Cc1csc(-c2ccc(Cl)cc2)n1 | -0.288% | – |
| Nc1nc(-c2ccccc2)c(Br)c(=O)[nH]1 | 11.9% | – |
| O=c1[nH]c(=O)n([C@H]2C[C@H](O)[C@@H](CO)O2)cc1F | -11.8% | – |
| CC(=O)Nc1ncc([N+](=O)[O-])s1 | 1.63% | – |
| Cc1cccc(C)c1NC(=O)CN1CCCCCC1 | -2.52% | – |
| CC[C@H](c1ccc(O)cc1)[C@@H](CC)c1ccc(O)cc1 | -6.54% [at 12.8 µM] | – |
| Cc1c(-c2ccccc2)oc2c(C(=O)OCCN3CCCCC3)cccc2c1=O | 3.91% [at 12.8 µM] | – |
| CCCCCCCCCCCCCCCCO | 3.43% | – |

| Structure (SMILES) | activity, negative = inhibition | Potency |
| --- | --- | --- |
| Oc1ccccc1C=NCc1ccccc1 | -0.135% | – |
| CCN(CC)CCNC(=O)COc1ccc(OC)cc1 | -2.34% | – |
| COc1cc(N)c(Cl)cc1C(=O)NC1CCN(Cc2ccccc2)CC1 | 0.213% [at 12.8 µM] | – |
| Cc1cc(NS(=O)(=O)c2ccc(N)cc2)nc(C)n1 | -7.98% | – |
| CC(=O)OC[C@H]1O[C@@H](n2ncc(=O)[nH]c2=O)[C@H](OC(C)=O)[C@@H]1OC(C)=O | 3.55% | – |
| CCOc1ccccc1OCCN[C@H](C)Cc1ccc(OC)c(S(N)(=O)=O)c1 | 0.699% | – |
| O=C(NCCc1c[nH]c2ccccc12)c1cccnc1 | -4.68% | – |
| Cc1ccccc1OCC(O)CO (stereo not given) | -0.114% | – |
| Cc1cc(C)cc(OCC2CNC(=O)O2)c1 (stereo not given) | -5.65% | – |
| CCOc1cc(OCC)c(C(=O)CCC(=O)O)cc1OCC | -0.685% | – |
| N#CCC(=O)NN | -0.729% | – |
| O=C(O)C(Cc1cc(I)c(O)c(I)c1)c1ccccc1 (stereo not given) | 4.88% | – |
| CCCCCCCC/C=C\CCCCCCCCN | -3.97% | – |
| CC1=C(C(=O)O)N2C(=O)[C@@H](NC(=O)[C@H](N)c3ccccc3)[C@H]2SC1 | -4.14% | – |
| CCN(CC)CCNc1ccc(CO)c2sc3ccccc3c(=O)c12 | – | 1.9 µM (active) |
| Cl/C(=C\n1cncn1)c1ccc(Cl)cc1Cl | 7.65% | – |
| CCCCCCCCCCCCCCCC(=O)O | -9.25% | – |
| CC(C)CCCC(C)N (stereo not given) | 5.89% | – |
| CCOC(=O)c1ccc(N)cc1 | 4.74% [at 12.8 µM] | – |
| Cc1c[nH]c2ccccc12 | 3.21% | – |
